The source of these data is the supplement of paper PMC4723716.

The test system of the assay is Plasmodium falciparum NF54 gametocytes. The assay can be described thus: viability index relative to DMSO control (fraction); higher = less gametocyte killing. The following applies: gametocyte stage: Stage IV viability index; 12.5 µM; incubation time: 72 h. The method, boiled down: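 P. falciparum NF54 gametocytes of each stage (I–V), in serum-containing medium (0.50% gametocytemia, 1.25% hematocrit, 40 µl), were incubated with compound at 12.5 µM in 384-well plates for 72 hr at 37°C under low oxygen. Wells received 5 µl of 5 µM MitoTracker Red CMXRos for 20 min. Then 5 µl was moved into 40 µl of 500 nM dye in serum-free medium and imaged after 30 min (three fields). The viability index was the gametocyte particle count divided by the plate mean of DMSO wells.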
Consider `COc1ccc(CCn2c(=N)c(C(=O)NCc3cccnc3)cc3c(=O)n4cccc(C)c4nc32)cc1`, for which the viability index amounted to 0.937.

In turn, `CCOc1cc2c(cc1OCC)C(c1cc(Cl)ccc1O)NCC2` (stereo not drawn) came in with a viability index of 0.532.

Molecule `CCC(=O)Nc1nnc(Cc2ccc(OC)c(OC)c2)s1` had a viability index of 1.08.

`CC1=C(CC(=O)c2cccc([N+](=O)[O-])c2)C(=O)c2ccccc2C1=O` returned a viability index of 0.196.

Regarding `Cc1cc(N(C)C)nc(Nc2ccc(NC(=O)Nc3ccccc3)cc2)n1`, the viability index stood at 0.0285.

`O=C(Nc1nc(-c2ccccn2)cs1)c1ccccc1Br` displayed a viability index of 0.158.

For `FC(F)(F)c1ccc(Nc2nnnc3ccccc23)cc1`, the viability index amounted to 0.72.

Molecule `COc1ccc(-c2cc3c(SCC(=O)Nc4cc(C(F)(F)F)ccc4Cl)nccn3n2)cc1` gave a viability index of 0.924.

`COc1ccc(C(=O)NC(c2ccccc2Cl)c2cc(Cl)c3cccnc3c2O)cc1` (stereo not drawn) displayed a viability index of 0.241.

As for `COc1ccc2c(c1OC)C(=O)N1c3ccccc3N=C(c3ccc(C)cc3)CC21` (stereo not drawn), the viability index was 0.94.

For `Cc1ccc(C)c(-c2csc(Nc3ccc(C)c(C)c3)n2)c1`, the viability index amounted to 0.639.

For the molecule `COc1ccc(C2N(C)c3ccccc3N2C)cc1`, the viability index was 0.964.

With `CCOC(=O)C1=C(c2ccccc2)N=c2sc(=Cc3cc(C)n(-c4ccc(F)cc4)c3C)c(=O)n2C1c1cccc(OC)c1OC` (stereo not drawn), the viability index is 0.839.

As for `COc1ccc(C(=O)C2CC2c2ccc(Cl)cc2)cc1` (stereo not drawn), the viability index came to 0.93.

On to `Cc1ccc(CSCc2ccc(C(=O)NC3CC3)o2)cc1`, for which the viability index came to 0.924.

In turn, `CCOc1ccc2c(c1)CN(Cc1ccc(Cl)cc1)CO2` showed a viability index of 0.592.

`CCOc1ccccc1NC(=O)CN1CCN(C(=O)c2ccco2)CC1`: the viability index was found to be 0.959.

For `COc1cc2cc(C(=O)Nc3ccccc3)c(N)nc2cc1OC`, the viability index was 0.86.
